aDG glyco up = activators of alpha-DG glycosylation, primary screen, uHTS, Pro5-aDG cells, AlphaScreen | alpha-DG glycosylation AlphaScreen (IIH6); 0% Pro5, 100% B10-LARGE cell signal | activation, % at 10 µM | actives 0.22% (n = 360,000) | AID 624168, 2012;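 active = activation of at least 8% versus controls, or a plate z-score of at least 8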;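 note: Pro5 are CHO cells carrying HIG-tagged alpha-DG that lacks glycosylation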
PG9 binder = binders of HIV-1 gp120 antibody PG9, primary screen, biochemical, TR-FRET. actives 0.43% (n = 360,000). inhibition, % at 6.7 µM. HIV-1 gp120 / PG9 antibody interaction. TR-FRET gp120-PG9 antibody binding; in the data active = inhibition above about 8.5%
NCF1 inh = p47phox/p22phox peptide binding inhibitors, primary screen, biochemical, uHTS, NADPH oxidase regulatory subunit. AID 1274, 2008. inhibition, % at 24.7 µM. Neutrophil cytosol factor 1 (Homo sapiens), P14598. fluorescence polarization, 2 h. actives 0.53% (n = 220,000);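 active = inhibition above about 30%, limit read from the data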;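 note: 0% = p47phox with labelled peptide and 100% = labelled peptide alone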
Target sequence (P14598 whole entry, looked up): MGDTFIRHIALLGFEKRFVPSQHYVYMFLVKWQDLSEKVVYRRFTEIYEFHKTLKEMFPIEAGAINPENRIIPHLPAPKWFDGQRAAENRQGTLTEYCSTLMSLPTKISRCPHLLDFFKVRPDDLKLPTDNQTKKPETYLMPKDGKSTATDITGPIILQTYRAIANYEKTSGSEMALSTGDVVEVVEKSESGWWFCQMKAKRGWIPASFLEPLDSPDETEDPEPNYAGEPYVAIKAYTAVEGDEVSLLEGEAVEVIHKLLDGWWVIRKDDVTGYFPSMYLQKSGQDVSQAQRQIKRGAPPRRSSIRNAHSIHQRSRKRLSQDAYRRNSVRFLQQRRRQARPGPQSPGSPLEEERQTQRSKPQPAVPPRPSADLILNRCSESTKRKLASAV
EBNA-1 inhibitor = EBNA-1 DNA-binding inhibitors, primary screen, biochemical, fluorescence polarization. actives 0.34% (n = 300,000). AID 1950, 2009. inhibition, % at 14.8 µM; in the data active = inhibition above about 28%
ZTA counter = blocks Epstein-Barr virus ZTA, an EBNA-1 counter-screen | ZTA-DNA binding, fluorescence polarization | actives 0.15% (n = 320,000) | P03206 | inhibition, % at 11 µM | AID 2234; in the data active = inhibition above about 33%
Target sequence (P03206 whole entry, looked up): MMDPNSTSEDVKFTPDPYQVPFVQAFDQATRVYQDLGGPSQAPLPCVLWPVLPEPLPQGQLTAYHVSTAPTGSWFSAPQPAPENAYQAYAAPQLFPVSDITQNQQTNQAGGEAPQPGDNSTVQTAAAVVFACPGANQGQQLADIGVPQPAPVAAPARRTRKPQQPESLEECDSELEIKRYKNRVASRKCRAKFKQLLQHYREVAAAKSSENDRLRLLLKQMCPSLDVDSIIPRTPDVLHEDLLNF
Rev-erbA mod = modulators of Rev-erb alpha DNA binding, primary screen, biochemical, FITC-DNA, fluorescence polarization, uHTS; Rev-erbα–FITC-DNA binding, 90 min; actives 0.79% (n = 370,000); activity, % at 10 µM; AID 1259318, 2017;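 active = activity above about 14%, limit read from the data; passing the limit was not always enough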;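 note: 0% = DMSO wells with 35 nM protein and 100% = DMSO wells with 750 nM protein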
PG9 bind confirm = binders of anti-gp120 antibody PG9, confirmation, biochemical, TR-FRET. shares compounds with PG9 binder. TR-FRET PG9 antibody binding. inhibition, % at 6.7 µM. actives 90% (n = 1,500); in the data active = inhibition above about 9%
PGV04 Ab binding = binders of control antibody PGV04, counter-screen for PG9 antibody binder project, biochemical, TR-FRET, distinct HIV envelope site; actives 95% (n = 1,500); inhibition, % at 6.7 µM; TR-FRET PGV04 antibody-gp120 binding; shares compounds with PG9 binder; in the data active = inhibition above about 9.5%
NR1D1 mod conf = modulators of Rev-erb alpha DNA binding, confirmation, biochemical, FITC-DNA, fluorescence polarization, single point; shares compounds with Rev-erbA mod; 90 min; activation, % at 25 µM; actives 61% (n = 3,000);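 active = activation at or above a set limit, or at least 3 SD above the negative control mean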;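 note: 0% = 35 nM protein with DMSO and 100% = 750 nM protein high control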
RORg counter = modulation of RORgamma DNA binding, dose response, counter-screen for Rev-erb alpha modulator project, biochemical, fluorescence polarization, FITC-DNA; shares compounds with Rev-erbA mod; purified RORgamma protein-FITC-DNA binding; IC50, µM; actives 8% (n = 910); AID 1259320, 2017;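 active = Compounds whose fitted half-maximal concentration for disrupting protein-DNA binding is below 10 micromolar; the record names Rev-erb in its text, so the target is in doubt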
Numbers without * were called inactive; i = inactive; nt = no result given. Compounds with a hit are over-represented: about 1.9% of the library has one in this group of screens.

SMILES | aDG glyco up | PG9 binder | NCF1 inh | EBNA-1 inhibitor | ZTA counter | Rev-erbA mod | PG9 bind confirm | PGV04 Ab binding | NR1D1 mod conf | others
Cc1ccc(CNC(=O)CS(=O)(=O)Cc2nc(-c3ccc(C)cc3)oc2C)cc1 | -0.1 | 28.4* | nt | -2.8 | -5.2 | 27.8* | 20.0* | 53.2* | 12.1
Nc1nc2n(n1)C(c1ccco1)CC(c1ccc(F)cc1)N2 (stereo not given) | 0.1 | 2.6 | 2.2 | 5.5 | 16.3 | 1.2 | nt | nt | nt
O=C(CS(=O)Cc1ccco1)NC/C=C\COc1cc(CN2CCCCC2)ccn1 (stereo not given) | nt | nt | nt | nt | nt | -4.5 | nt | nt | nt
COC(=O)c1c(NC(=O)CN2C(=O)NC3(CCc4ccccc4C3)C2=O)sc2c1CCCCC2 (stereo not given) | -0.3 | 15.0* | -11.9 | 10.0 | 2.6 | 30.4* | 21.9* | 34.3* | 25.8*
C=CCOC(=O)c1sc(NC(=O)c2ccc(OC)cc2)nc1C | -0.2 | 18.1* | 4.8 | 9.5 | 15.0 | 38.6* | 22.0* | 38.8* | 24.9*
CCOc1ccc(C(=O)OCC(=O)Nc2cc(C)on2)cc1OCC | 0.1 | 22.3* | -11.5 | 5.7 | -21.2 | 57.6* | 4.1 | 16.2* | 31.0*
CCOC(=O)c1sc(NC(=O)c2ccco2)nc1-c1ccccc1 | 0.0 | 10.2* | -17.6 | 14.9 | 13.7 | 45.8* | 30.3* | 56.8* | 25.4*
COC(=O)[C@]12C[C@H](CC(=O)N3CCCC3)C(=O)N(Cc3ccc(Cl)cc3Cl)C1=C[C@H](C(C)C)O[C@@H]2C1CC1 | nt | nt | nt | nt | nt | -3.1 | nt | nt | nt
Cc1ccc(S(=O)(=O)/N=C2\C=C(Nc3cccc(C(=O)O)c3)C(=O)c3ccccc32)c(C)c1 | 0.1 | -9.2 | nt | -6.4 | 30.3 | -1.9 | nt | nt | nt
CC(=O)OC12CCCN(C1)/C(=C/c1cccnc1)C2 (stereo not given) | nt | nt | nt | nt | nt | 0.6 | nt | nt | nt
Cc1cccc2cc(C#N)c(SCC(=O)N3CCC(C)CC3)nc12 | 0.4 | 8.8* | -26.1 | 1.0 | 11.2 | 53.2* | 12.1* | 16.1* | 64.6* | RORg counter=i
CCOc1ccc(C(=O)Nc2nc(C)c(C(=O)OC)s2)cc1 | 0.5 | 11.9* | -27.6 | 3.8 | -15.8 | 49.6* | 38.0* | 71.1* | 80.8* | RORg counter=i
FC(F)(F)c1ccccc1NC(=S)OCCN1CCCC12CCC(c1ccccc1)CC2 (stereo not given) | nt | nt | nt | nt | nt | -4.4 | nt | nt | nt
COC(=O)Cn1c(=NC(=O)CSCC(=O)Nc2cc(C)on2)sc2cc(C(=O)OC)ccc21 | -0.2 | -1.8 | 2.4 | -1.2 | -8.8 | 5.1 | nt | nt | nt
N#CCC[C@@H]1CC[C@]2(CCCN(Cc3ccc(Br)cc3)C2)O1 | nt | nt | nt | nt | nt | 3.1 | nt | nt | nt
O=C(O)c1ccc(Nc2ccc([N+](=O)[O-])c3nonc23)cc1 | 0.0 | -6.9 | nt | nt | nt | 6.2 | nt | nt | nt
COc1cc(NC(=O)c2ccc(-c3ccc(Br)cc3)o2)ccc1NC(=O)C(C)C | 0.0 | 21.8* | -11.9 | 13.1 | -10.4 | 36.9* | 40.9* | 29.8* | 15.6
COCCNc1nc2c(S(=O)(=O)c3cc(C)ccc3C)nnn2c2ccccc12 | -0.4 | 45.6* | -3.4 | 7.9 | 15.1 | 45.4* | 28.7* | 55.3* | 19.2*
COc1ccc(OC)c(S(=O)(=O)N2CCC(C(=O)NCC3COCCO3)CC2)c1 (stereo not given) | nt | nt | nt | nt | nt | 7.7 | nt | nt | nt
COc1ccc(-c2nc(NC(=O)c3ccc(OCC(=O)Nc4ccc(F)cc4)c(OC)c3)sc2C)cc1 | 1.6 | 80.5* | -1.7 | 12.4 | -5.3 | 180.4* | 69.2* | 82.0* | 153.8* | RORg counter=i
O=C(CSc1nnc(-c2ccncc2)n1-c1ccccc1)Nc1cccc2ccccc12 | nt | nt | nt | nt | nt | 8.6 | nt | nt | nt
Cc1cc(-c2cccc(Br)c2)c(C#N)c(N)n1 | 0.1 | 33.5* | -29.5 | -2.0 | 17.4 | 21.3* | 37.9* | 61.3* | 6.8
CCOC(=O)N1CCC(NC(=O)c2ccc3c(c2)sc2nc(-c4ccccc4)cn23)CC1 | 4.8 | 20.6* | -17.4 | 1.5 | -11.2 | 62.5* | 20.8* | 37.7* | 40.5*
O=C1C=C(N2CCOCC2)c2cccc3cccc1c23 | -0.2 | -4.7 | nt | nt | nt | -6.2 | nt | nt | nt
Cc1ccccc1NC(=O)c1sc(NC(=O)COc2ccccc2)c(C#N)c1C | 0.2 | 34.4* | -16.1 | 17.8 | 2.2 | 73.8* | 36.8* | 52.5* | 58.1* | RORg counter=>40
SMILES | aDG glyco up | PG9 binder | NCF1 inh | EBNA-1 inhibitor | ZTA counter | Rev-erbA mod | PG9 bind confirm | PGV04 Ab binding | NR1D1 mod conf | others
Cc1cccc2cc(C#N)c(SCC(=O)N3CC(=O)Nc4ccccc43)nc12 | -0.4 | 30.5* | -35.3 | 1.3 | 10.2 | 89.7* | 46.1* | 74.5* | 66.9* | RORg counter=>40
CCc1nc(Nc2cc(OC)ccc2OC)c2oc3ccccc3c2n1 | 0.0 | 13.4* | nt | 9.5 | 19.5 | 22.1* | 20.0* | 25.2* | 12.1
CC(=O)Nc1sc(C)c(C)c1C(=O)OCC(=O)NCc1ccc(F)cc1 | 0.0 | 9.3* | nt | nt | 9.2 | 17.1* | 13.2* | 19.3* | 15.5*
N#Cc1nc(-c2ccc(OCc3ccccc3)cc2)oc1N1CCC(C(N)=O)CC1 | -0.1 | 9.5* | 55.3* | -7.9 | -1.6 | 41.5* | 9.1* | 15.5* | 8.4
COc1ccc(OC)c(-c2cc(C(=O)Nc3c(C)nn(Cc4ccccc4)c3C)no2)c1 | 1.0 | 1.1 | -6.3 | 10.0 | -9.7 | 1.0 | nt | nt | nt
c1ccc(Cn2ccc3ccc(-c4ccc5ccn(Cc6cccc(-c7cccs7)c6)c5c4)cc32)cc1 | nt | nt | nt | nt | nt | 7.6 | nt | nt | nt
Cc1nn(Cc2cccc(C(=O)Nc3ccn(Cc4c(F)c(F)cc(F)c4F)n3)c2)c(C)c1[N+](=O)[O-] | 0.2 | 0.5 | -14.4 | 11.0 | -5.7 | -1.4 | nt | nt | nt
Cc1ccc(C=Nc2ccccc2C(N)=O)o1 | -0.1 | -2.4 | -9.5 | 0.8 | 12.1 | -0.8 | nt | nt | nt
Cc1cc(NC(=O)CSc2nc3c(C)cccc3cc2C#N)no1 | -0.2 | 27.1* | nt | 2.7 | 1.4 | 83.2* | 43.2* | 71.6* | 53.1* | RORg counter=>40
C[C@@H](NC(=O)c1ncn2c1c(=O)[nH]c1ccc(Br)cc12)c1ccccc1 | -0.2 | 18.3* | nt | nt | nt | 131.6* | 46.4* | 53.8* | 23.1*

Assay outcomes as filed in PubChem.
